Holding throughout (conditions): mRNA level, 48 h; actives raise or lower the signal
Read-out in assay [1]: matrix metalloproteinase-10 (MMP10), MMP10 (gene 4319)
The assay is described as follows: LTEA_HepaRG_MMP10: Life Technologies and Expression Analysis (LTEA) Assay for matrix metalloproteinase-10 (MMP10) using HepaRG (AID 2283517). The essentials:
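HepaRG, collagen I, ~100,000 cells/well; serum-free induction medium; 48 h exposure, duplicate, 8-pt half-log to 100 uM, 0.5% DMSO. Readout: TaqMan qRT-PCR, normalized to ACTB/GAPDH/POLR2A; bidirectional fit vs DMSO.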

Read-out in the next assay: MYC, MYC (gene 4609)
The assay is described as follows: LTEA_HepaRG_MYC: Life Technologies and Expression Analysis (LTEA) Assay for MYC using HepaRG (AID 2283518). The essentials: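 Differentiated human HepaRG cells, plated 48 h then switched to serum-free induction medium, were exposed in duplicate for 48 h to 8-point half-log series up to 100 uM in 0.5% DMSO. MYC mRNA measured by qRT-PCR, normalized to ACTB/GAPDH/POLR2A.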

Read-out in assay [2]: matrix metalloproteinase-3 (MMP3), MMP3 (gene 4314)
Briefly: LTEA_HepaRG_MMP3: Life Technologies and Expression Analysis (LTEA) Assay for matrix metalloproteinase-3 (MMP3) using HepaRG (AID 2283519). The essentials:
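Differentiated human HepaRG cells, plated 48 h on collagen I, were exposed in duplicate for 48 h in serum-free induction medium to eight half-log concentrations up to 100 uM in 0.5% DMSO. MMP3 mRNA was quantified by TaqMan qRT-PCR, normalised to ACTB, GAPDH and POLR2A.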

Read-out in assay [3]: Paternally Expressed 10 (PEG10), PEG10 (gene 23089)
Briefly: LTEA_HepaRG_PEG10: Life Technologies and Expression Analysis (LTEA) Assay for Paternally Expressed 10 (PEG10) using HepaRG (AID 2283520).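 For AC50: PEG10 transcript by qRT-PCR normalised to ACTB GAPDH and POLR2A.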 The method in brief:
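Chemicals tested on HepaRG cells for 48 h, highest concentration 100 uM. PEG10 expression assessed by qRT-PCR relative to DMSO control.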

Read-out in assay [4]: Protein phosphatase 2A (PPP2R4), PTPA (gene 5524)
The assay is described as follows: LTEA_HepaRG_PPP2R4: Life Technologies and Expression Analysis (LTEA) Assay for Protein phosphatase 2A (PPP2R4) using HepaRG (AID 2283522). The method in brief:
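Gene-expression endpoint in HepaRG hepatic cells: 48 h treatment across eight half-log concentrations up to 100 uM in 0.5% DMSO. PPP2R4 mRNA by qRT-PCR, normalized to three endogenous control genes.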

Read-out in assay [5]: Phosphatase and tensin (PTEN), PTEN (gene 5728)
The assay is described as follows: LTEA_HepaRG_PTEN: Life Technologies and Expression Analysis (LTEA) Assay for Phosphatase and tensin (PTEN) using HepaRG (AID 2283523). The method in brief:
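Differentiated human HepaRG cells, plated 48 h then switched to serum-free induction medium, were exposed in duplicate for 48 h to eight half-log concentrations up to 100 uM in 0.5% DMSO. PTEN mRNA measured by TaqMan qRT-PCR, normalized to ACTB/GAPDH/POLR2A, bidirectional fit versus DMSO.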

Read-out in assay [6]: Pyruvate Dehydrogenase Kinase 4 (PDK4), PDK4 (gene 5166)
The assay is described as follows: LTEA_HepaRG_PDK4: Life Technologies and Expression Analysis (LTEA) Assay for Pyruvate Dehydrogenase Kinase 4 (PDK4) using HepaRG (AID 2283525). The essentials: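 Differentiated human HepaRG cells, pre-cultured 48 h, were exposed in duplicate for 48 h in serum-free induction medium to eight half-log concentrations up to 100 uM in 0.5% DMSO. PDK4 mRNA was quantified by qRT-PCR, normalized to ACTB, GAPDH and POLR2A, bidirectional fitting versus DMSO.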

Read-out in assay [7]: NAD(P)H dehydrogenase [quinone] 1 (NQO1), NQO1 (gene 1728)
The assay is described as follows: LTEA_HepaRG_NQO1: Life Technologies and Expression Analysis (LTEA) Assay for NAD(P)H dehydrogenase [quinone] 1 (NQO1) using HepaRG (AID 2283526). The essentials:
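Human HepaRG hepatic cells received chemicals for 48 h in serum-free induction medium with 0.5% DMSO, up to 100 uM. Expression was assessed by TaqMan qRT-PCR against housekeeping controls and fitted bidirectionally against DMSO.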

Read-out in assay [8]: Nuclear factor erythroid 2-related factor 2 (Homo sapiens) (UniProt Q16236)
Briefly: LTEA_HepaRG_NFE2L2: Life Technologies and Expression Analysis (LTEA) Assay for Nuclear factor erythroid 2-related factor 2 (NFE2L2) Transcription Factor using HepaRG (AID 2283527).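 For outcome: TaqMan qRT-PCR transcript level normalised to ACTB GAPDH and POLR2A housekeeping genes.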 The method in brief:
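Differentiated human HepaRG cells in serum-free induction medium were exposed for 48 h to eight concentrations (top 100 uM, half-log dilutions, 0.5% DMSO), in duplicate. NFE2L2 mRNA was quantified by TaqMan qRT-PCR, normalized to ACTB, GAPDH and POLR2A, with bidirectional fitting versus DMSO.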

Read-out in assay [9]: Signal transducer and activator of transcription 3 (Homo sapiens) (UniProt P40763)
The assay is described as follows: LTEA_HepaRG_STAT3: Life Technologies and Expression Analysis (LTEA) Assay for Signal transducer and activator of transcription (STAT3) using HepaRG (AID 2283529). The method in brief: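 Differentiated human HepaRG cells in serum-free induction medium were exposed in duplicate for 48 h to eight half-log concentrations up to 100 uM in 0.5% DMSO. STAT3 mRNA was quantified by TaqMan qRT-PCR, normalized to ACTB, GAPDH and POLR2A, and fitted bidirectionally against DMSO.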

Read-out in assay [10]: solute carrier (SLCO1B1), SLCO1B1 (gene 10599)
The assay is described as follows: LTEA_HepaRG_SLCO1B1: Life Technologies and Expression Analysis (LTEA) Assay for solute carrier (SLCO1B1) using HepaRG (AID 2283530). The essentials: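 Differentiated human HepaRG cells, plated 48 h, switched to serum-free induction medium and exposed in duplicate for 48 h to 8 half-log concentrations (top 100 uM) in 0.5% DMSO. SLCO1B1 mRNA by TaqMan qRT-PCR, normalized to ACTB/GAPDH/POLR2A.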

Read-out in assay [11]: sulfotransferase 2A1 (SULT2A1), SULT2A1 (gene 6822)
Briefly: LTEA_HepaRG_SULT2A1: Life Technologies and Expression Analysis (LTEA) Assay for sulfotransferase 2A1 (SULT2A1) using HepaRG (AID 2283531). The method in brief:
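Differentiated human HepaRG cells in serum-free induction medium were exposed for 48 h to eight half-log concentrations (top 100 uM, 0.5% DMSO). SULT2A1 mRNA was measured by qRT-PCR, normalized to ACTB, GAPDH and POLR2A, and fitted bidirectionally against DMSO.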

Read-out in assay [12]: Transforming Growth Factor (TGFA), TGFA (gene 7039)
Briefly: LTEA_HepaRG_TGFA: Life Technologies and Expression Analysis (LTEA) Assay for Transforming Growth Factor (TGFA) using HepaRG (AID 2283532). The essentials: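 Differentiated human HepaRG cells, plated 48 h then switched to serum-free induction medium, were exposed in duplicate for 48 h to 8-point half-log series from 100 uM in 0.5% DMSO. TGFA mRNA measured by qRT-PCR, normalized to ACTB/GAPDH/POLR2A, bidirectional fit versus DMSO.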

Read-out in assay [13]: Transforming Growth Factor (TGFB1), TGFB1 (gene 7040)
The assay is described as follows: LTEA_HepaRG_TGFB1: Life Technologies and Expression Analysis (LTEA) Assay for Transforming Growth Factor (TGFB1) Transporter using HepaRG (AID 2283533). The method in brief:
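Differentiated human HepaRG cells in serum-free induction medium were exposed in duplicate for 48 h to eight concentrations (top 100 uM, half-log steps, 0.5% DMSO). TGFB1 mRNA was quantified by qRT-PCR, normalized to ACTB, GAPDH, POLR2A, and fitted bidirectionally against DMSO.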

Read-out in a further assay: TIMP1, TIMP1 (gene 7076)
The assay is described as follows: LTEA_HepaRG_TIMP1: Life Technologies and Expression Analysis (LTEA) Assay for TIMP1 using HepaRG (AID 2283534). The essentials:
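Differentiated human HepaRG cells in serum-free induction medium were exposed 48 h to chemicals (8 half-log concentrations, top 100 uM, 0.5% DMSO). TIMP1 mRNA was quantified by TaqMan qRT-PCR, normalized to ACTB/GAPDH/POLR2A; bidirectional fit versus DMSO.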

Read-out in assay [14]: Tumor necrosis factor receptor 1 (TNFRSF1A), TNFRSF1A (gene 7132)
The assay is described as follows: LTEA_HepaRG_TNFRSF1A: Life Technologies and Expression Analysis (LTEA) Assay for Tumor necrosis factor receptor 1 (TNFRSF1A) using HepaRG (AID 2283535). The essentials:
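Differentiated human HepaRG cells were exposed in duplicate for 48 h in serum-free induction medium to eight concentrations (top 100 uM, half-log steps, 0.5% DMSO). TNFRSF1A mRNA was quantified by qRT-PCR, normalized to ACTB, GAPDH and POLR2A, then fitted bidirectionally against DMSO.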

Read-out in assay [15]: Nuclear factor NF-kappa-B p105 subunit (Homo sapiens) (UniProt P19838)
Briefly: LTEA_HepaRG_NFKB1: Life Technologies and Expression Analysis (LTEA) Assay for Nuclear Factor Kappa B Subunit 1 (NFKB1) using HepaRG (AID 2283521).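 Note: TaqMan qRT-PCR transcript normalised to ACTB GAPDH and POLR2A housekeeping genes.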 The method in brief:
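Differentiated human HepaRG cells were exposed for 48 h in serum-free induction medium to eight concentrations (top 100 uM, half-log steps, 0.5% DMSO), in duplicate. NFKB1 mRNA was measured by TaqMan qRT-PCR, normalized to ACTB/GAPDH/POLR2A, and fitted bidirectionally against DMSO.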

Read-out in assay [16]: succinate dehydrogenase complex iron sulfur subunit B (SDHB), SDHB (gene 6390)
The assay is described as follows: LTEA_HepaRG_SDHB: Life Technologies and Expression Analysis (LTEA) Assay for succinate dehydrogenase complex iron sulfur subunit B (SDHB) using HepaRG (AID 2283528). The essentials:
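HepaRG, 48 h exposure, 8-pt half-log series from 100 uM in 0.5% DMSO, duplicates. Readout: SDHB mRNA by Fluidigm qRT-PCR vs housekeeping genes; bidirectional fit relative to DMSO.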

Read-out in assay [17]: solute carrier (SLC22A1), SLC22A1 (gene 6580)
Briefly: LTEA_HepaRG_SLC22A1: Life Technologies and Expression Analysis (LTEA) Assay for solute carrier (SLC22A1) using HepaRG (AID 2283524). The essentials: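 Human HepaRG cells were plated 48 h, switched to serum-free induction medium, then exposed in duplicate for 48 h to 8-point half-log series from 100 uM in 0.5% DMSO. SLC22A1 mRNA measured by qRT-PCR, normalized to ACTB/GAPDH/POLR2A, fitted bidirectionally versus DMSO.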

We go through four compounds from PubChem BioAssay (EPA / NIEHS).

Calls of active or inactive are those of the source. Rule for the calls: active = hit-call score of the fitted dose curve at least 0.9, where 1 is the maximum; inactive = score below 0.9.

Chain of Signal transducer and activator of transcription 3 (Homo sapiens) (P40763 whole entry, looked up): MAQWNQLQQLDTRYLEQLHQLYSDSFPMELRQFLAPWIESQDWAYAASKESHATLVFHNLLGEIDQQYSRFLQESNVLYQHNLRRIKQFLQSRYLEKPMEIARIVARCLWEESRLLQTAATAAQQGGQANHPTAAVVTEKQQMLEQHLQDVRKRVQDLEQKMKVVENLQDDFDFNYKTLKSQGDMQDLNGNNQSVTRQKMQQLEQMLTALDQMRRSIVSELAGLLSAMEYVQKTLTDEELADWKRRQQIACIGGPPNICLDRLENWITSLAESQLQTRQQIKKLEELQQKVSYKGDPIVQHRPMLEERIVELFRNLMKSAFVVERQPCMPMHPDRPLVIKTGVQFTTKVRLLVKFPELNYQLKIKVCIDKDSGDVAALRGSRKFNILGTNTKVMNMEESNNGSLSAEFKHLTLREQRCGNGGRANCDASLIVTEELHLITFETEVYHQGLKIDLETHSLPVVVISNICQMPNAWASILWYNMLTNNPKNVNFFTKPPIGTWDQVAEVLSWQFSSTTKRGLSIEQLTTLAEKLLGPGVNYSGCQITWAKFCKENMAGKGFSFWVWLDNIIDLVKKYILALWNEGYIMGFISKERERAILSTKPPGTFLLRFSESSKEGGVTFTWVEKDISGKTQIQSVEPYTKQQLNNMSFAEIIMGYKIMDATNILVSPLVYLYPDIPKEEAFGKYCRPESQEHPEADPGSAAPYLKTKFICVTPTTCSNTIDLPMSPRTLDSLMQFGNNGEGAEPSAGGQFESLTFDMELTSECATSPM
Chain of Nuclear factor erythroid 2-related factor 2 (Homo sapiens) (Q16236 whole entry, looked up): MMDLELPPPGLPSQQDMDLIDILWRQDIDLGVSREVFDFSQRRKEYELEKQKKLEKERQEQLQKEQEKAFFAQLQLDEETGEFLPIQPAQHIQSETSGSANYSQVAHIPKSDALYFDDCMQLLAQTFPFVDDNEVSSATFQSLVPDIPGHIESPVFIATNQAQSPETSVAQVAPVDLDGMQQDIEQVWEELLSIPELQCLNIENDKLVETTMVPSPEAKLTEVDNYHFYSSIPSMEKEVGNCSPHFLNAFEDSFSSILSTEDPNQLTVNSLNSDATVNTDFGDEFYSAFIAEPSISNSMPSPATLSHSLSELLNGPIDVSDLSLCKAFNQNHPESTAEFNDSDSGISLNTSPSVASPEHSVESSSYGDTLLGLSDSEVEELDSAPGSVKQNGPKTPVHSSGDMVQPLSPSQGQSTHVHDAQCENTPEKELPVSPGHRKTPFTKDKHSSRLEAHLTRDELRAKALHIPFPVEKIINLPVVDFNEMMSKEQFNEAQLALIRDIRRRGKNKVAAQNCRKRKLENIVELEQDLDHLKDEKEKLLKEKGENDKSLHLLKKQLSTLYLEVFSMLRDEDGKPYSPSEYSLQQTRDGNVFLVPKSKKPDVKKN
Chain of Nuclear factor NF-kappa-B p105 subunit (Homo sapiens) (P19838 whole entry, looked up): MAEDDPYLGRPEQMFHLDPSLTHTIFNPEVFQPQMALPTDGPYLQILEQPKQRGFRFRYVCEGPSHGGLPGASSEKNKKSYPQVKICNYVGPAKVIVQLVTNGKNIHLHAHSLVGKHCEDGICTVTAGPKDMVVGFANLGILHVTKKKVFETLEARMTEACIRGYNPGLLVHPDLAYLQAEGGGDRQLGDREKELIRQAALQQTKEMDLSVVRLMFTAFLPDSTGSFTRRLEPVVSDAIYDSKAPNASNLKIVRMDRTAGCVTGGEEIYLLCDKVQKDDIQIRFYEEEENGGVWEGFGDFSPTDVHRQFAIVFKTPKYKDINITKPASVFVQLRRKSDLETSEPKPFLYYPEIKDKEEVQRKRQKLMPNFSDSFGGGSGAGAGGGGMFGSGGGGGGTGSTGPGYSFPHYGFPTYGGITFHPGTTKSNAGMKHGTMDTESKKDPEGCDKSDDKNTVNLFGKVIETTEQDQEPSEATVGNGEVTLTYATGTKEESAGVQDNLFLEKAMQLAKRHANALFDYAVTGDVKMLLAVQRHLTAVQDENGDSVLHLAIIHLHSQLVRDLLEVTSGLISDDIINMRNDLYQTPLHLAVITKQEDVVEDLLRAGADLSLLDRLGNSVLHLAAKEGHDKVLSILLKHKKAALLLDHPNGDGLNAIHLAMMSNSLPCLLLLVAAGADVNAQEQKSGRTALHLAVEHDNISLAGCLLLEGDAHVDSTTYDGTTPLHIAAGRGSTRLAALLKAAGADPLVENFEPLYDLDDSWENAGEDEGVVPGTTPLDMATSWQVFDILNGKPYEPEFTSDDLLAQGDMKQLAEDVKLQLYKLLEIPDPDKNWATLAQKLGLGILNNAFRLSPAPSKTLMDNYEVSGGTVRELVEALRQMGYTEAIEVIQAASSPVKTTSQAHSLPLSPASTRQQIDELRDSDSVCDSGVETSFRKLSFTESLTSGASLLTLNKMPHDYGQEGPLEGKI

Take `CNC(=O)N(C)c1nnc(C(C)(C)C)s1`: the outcome is “inactive” in assay [1]; “inactive” with MYC, MYC (gene 4609); “inactive” in [2]; “inactive” in assay [3]; “inactive” in [4]; “inactive” in [5]. Further, the result in [6], in assay [7], in assay [8], in assay [9], in [10] and in assay [11] was inactive. Besides, the outcome in [12] is “inactive”; in assay [13], “inactive”; with TIMP1, TIMP1 (gene 7076) it was “inactive”; in assay [14], “inactive”.

On to `N#Cc1c[nH]cc1-c1cccc2c1OC(F)(F)O2`, for which the compound was called inactive in assay [1], in [2], in [15], in assay [4], in [5] and in assay [7]. Further, the outcome in [16] is “inactive”; in assay [9], “inactive”; in assay [12], “inactive”; with TIMP1, TIMP1 (gene 7076), “inactive”; in assay [14], “inactive”. Further, the AC50 was 80.3 µM (active) with MYC, MYC (gene 4609); 74.2 µM (active) in assay [3]; 83.9 µM (active) in assay [6]; 84.7 µM (active) in [8]; 50 µM (active) in assay [10]; 50 µM (active) in [11].

With `CCCCC(C#N)(Cn1cncn1)c1ccc(Cl)cc1` (centres undefined), the outcome is “inactive” in [1]; “inactive” in the assay with MYC, MYC (gene 4609); “inactive” in [3]; “inactive” in assay [4]; “inactive” in [5]; “inactive” in [17]. Moreover, the compound was classed as inactive in assay [6], in assay [7], in [8], in assay [16], in [9] and in [10]. Moreover, the outcome was “inactive” in [11]; “inactive” in assay [12]; “inactive” with TIMP1, TIMP1 (gene 7076); “inactive” in assay [14]. The AC50 is 73.1 µM (active) in [2] and 50 µM (active) in [13].

As for `CCNP(=S)(OC)O/C(C)=C/C(=O)OC(C)C` (centres undefined), the outcome in [1] was “inactive”; in the assay with MYC, MYC (gene 4609), “inactive”; in assay [3], “inactive”; in assay [4] it was “inactive”; in assay [5], “inactive”; in [17], “inactive”. The compound was classed as inactive in [6], in [7], in [16], in assay [9], in assay [10] and in assay [11]. For the same compound, the outcome is “inactive” in [12]; “inactive” in assay [13]; “inactive” with TIMP1, TIMP1 (gene 7076); “inactive” in assay [14]. Moreover, the AC50 in assay [2] was 50 µM (active); in [8], 9.92 µM (active).

In general, AC50 refers to the concentration at which the activity in the assay is half-maximal.
